Laboratory results reported in the supplement of paper PMC8728848.
The full list was thinned out, with the strongest signals kept by preference.

What was measured:
Experiment in all cases: glycan array binding signal (z-score within array); higher = stronger binding
Conditions in all cases: glycan notation: IUPAC condensed, linker removed
[1] = target: Fuc(a1-2)Gal(b1-3)GlcNAc(b1-2)Man(a1-3)[Fuc(a1-2)Gal(b1-3)GlcNAc(b1-2)Man(a1-6)]Man(b1-4)GlcNAc(b1-4)GlcNAc
How it was run: (§1)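 Glycan array data were curated from 3228 arrays in the Consortium for Functional Glycomics database and kept only where the protein sequence was available. Glycan names were converted to IUPAC-condensed notation, and columns mapping to the same glycan were averaged. The binding signal is a within-array Z-score, averaged across arrays of the same protein sequence at different concentrations or buffers and across linkers. Negative Z-scores can be read as non-binding.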

Fuc(a1-2)Gal(b1-4)Glc = target: Fuc(a1-2)Gal(b1-4)Glc
How it was run: as §1

Fuc(a1-2)Gal(b1-4)Glc6S = target: Fuc(a1-2)Gal(b1-4)Glc6S
How it was run: as §1

Fuc(a1-2)Gal6S(b1-4)Glc = target: Fuc(a1-2)Gal6S(b1-4)Glc
How it was run: as §1

[2] = target: Fuc(a1-2)[Gal(a1-3)]Gal(b1-4)GlcNAc(b1-3)[Fuc(a1-2)[Gal(a1-3)]Gal(b1-4)GlcNAc(b1-6)]GalNAc
How it was run: as §1

[3] = target: Fuc(a1-2)[Gal(a1-3)]Gal(b1-4)GlcNAc(b1-6)GalNAc
How it was run: as §1

[4] = target: Fuc(a1-2)[GalNAc(a1-3)]Gal(b1-3)GalNAc(b1-3)Gal(a1-4)Gal(b1-4)Glc
How it was run: as §1

[5] = target: Fuc(a1-2)[GalNAc(a1-3)]Gal(b1-4)GlcNAc(b1-2)Man(a1-3)[Fuc(a1-2)[GalNAc(a1-3)]Gal(b1-4)GlcNAc(b1-2)Man(a1-6)]Man(b1-4)GlcNAc(b1-4)[Fuc(a1-6)]GlcNAc
How it was run: as §1

[6] = target: Fuc(a1-2)[GalNAc(a1-3)]Gal(b1-4)GlcNAc(b1-3)Gal(b1-4)GlcNAc
How it was run: as §1

[7] = target: Fuc(a1-2)[GalNAc(a1-3)]Gal(b1-4)GlcNAc(b1-3)Gal(b1-4)GlcNAc(b1-3)Gal(b1-4)GlcNAc
How it was run: as §1

[8] = target: Fuc(a1-2)[GalNAc(a1-3)]Gal(b1-4)GlcNAc(b1-6)GalNAc
How it was run: as §1

[9] = target: Fuc(a1-2)[GalNAc(a1-4)]Gal(b1-4)GlcNAc
How it was run: as §1

[10] = target: Fuc(a1-3)[Gal(b1-4)]GlcNAc(b1-2)Man
How it was run: as §1

[11] = target: Fuc(a1-3)[Gal(b1-4)]GlcNAc(b1-3)Gal(b1-4)[Fuc(a1-3)]GlcNAc(b1-3)Gal(b1-4)[Fuc(a1-3)]GlcNAc
How it was run: as §1

[12] = target: Fuc(a1-3)[Gal(b1-4)]GlcNAc6S
How it was run: as §1

Gal(a1-6)Glc = target: Gal(a1-6)Glc
How it was run: as §1

Gal(b1-3)GalNAc = target: Gal(b1-3)GalNAc
How it was run: as §1

[13] = target: Gal(b1-3)GlcNAc(b1-2)[Gal(b1-3)GlcNAc(b1-6)]Man(a1-6)[Gal(b1-3)GlcNAc(b1-2)Man(a1-3)]Man(b1-4)GlcNAc(b1-4)GlcNAc
How it was run: as §1

[14] = target: Gal(b1-3)GlcNAc(b1-3)Gal(b1-4)Glc
How it was run: as §1

[15] = target: Gal(b1-3)GlcNAc(b1-3)Gal(b1-4)GlcNAc(b1-2)[Gal(b1-3)GlcNAc(b1-3)Gal(b1-4)GlcNAc(b1-6)]Man(a1-6)[Gal(b1-3)GlcNAc(b1-3)Gal(b1-4)GlcNAc(b1-2)Man(a1-3)]Man(b1-4)GlcNAc(b1-4)[Fuc(a1-6)]GlcNAc
How it was run: as §1

[16] = target: Gal(b1-3)GlcNAc(b1-6)GalNAc
How it was run: as §1

[17] = target: Gal(b1-3)[Neu5Ac(b2-6)]GalNAc
How it was run: as §1

[18] = target: Gal(b1-4)GlcNAc(b1-2)Man(a1-3)[Gal(b1-4)GlcNAc(b1-2)Man(a1-6)][GlcNAc(b1-4)]Man(b1-4)GlcNAc(b1-4)[Fuc(a1-6)]GlcNAc
How it was run: as §1

[19] = target: Gal(b1-4)GlcNAc(b1-2)Man(a1-6)[GlcNAc(b1-2)Man(a1-3)]Man(b1-4)GlcNAc(b1-4)GlcNAc
How it was run: as §1

[20] = target: Gal(b1-4)GlcNAc(b1-2)Man(a1-6)[Man(a1-3)]Man(b1-4)GlcNAc(b1-4)GlcNAc
How it was run: as §1

[21] = target: Gal(b1-4)GlcNAc(b1-2)[Gal(b1-4)GlcNAc(b1-4)]Man(a1-3)[Gal(b1-4)GlcNAc(b1-2)[Gal(b1-4)GlcNAc(b1-6)]Man(a1-6)]Man(b1-4)GlcNAc(b1-4)GlcNAc
How it was run: as §1

[22] = target: Gal(b1-4)GlcNAc(b1-3)Gal(b1-3)GlcNAc
How it was run: as §1

[23] = target: Gal(b1-4)GlcNAc(b1-3)Gal(b1-4)GlcNAc(b1-3)Gal(b1-4)GlcNAc(b1-2)Man(a1-3)[Gal(b1-4)GlcNAc(b1-3)Gal(b1-4)GlcNAc(b1-3)Gal(b1-4)GlcNAc(b1-2)Man(a1-6)]Man(b1-4)GlcNAc(b1-4)GlcNAc
How it was run: as §1

[24] = target: Gal(b1-4)GlcNAc(b1-6)GalNAc
How it was run: as §1

B1: GS13686A-pdi-553-26-553 (Parabacteroides distasonis) (protein)
chain: NENPDKPTDDVNYNMNEPRLASTLRGGLIIEGNVEQRLKPLQIDFYSQMTVDGGGWGTKNYIQDDEWNNLVWEEYLKQIASINIVIRSLTEKDKDAYANTIAFARIWRVYVHTLAADKFGPMPFPAYEIVEANPPYKSLKDIYDEYFRELDAAINGFNDSAQPIFSDAGIDLIYKNDVSKWKRFANSLRLRLAVRLTEVDQEKCIAEANAAISSPAGLISDKADNAYMPPKADGSWGQDYNYTMFQITWSGPICMSKSVEKLVTNIGGVAWPQGVVNQTSGVAVSSVHPEKVDPRAPKIFQPGIENGDWKGLVYGPKAEEANTGIYQSKQCAELGFIIKDGYPYKSRPYDLFLSEEVHFLKAELYARGFIAGDAKSEYEAGVRASFATWGVTSEVDDYLTSTEKNEAGTSARYDDQQGAGNTALEKIITQKYIAGIPDLAQEGWNDKRRLNLPRLDVAVYRDQAVYNNNDKDILKSANFIKRMRYPTKESLINATEYEKGKSMLGGKGDIVSTPLWWDKNSNYCTSSK
glycan array binding signal (z-score) [1]: 0.144
glycan array binding signal (z-score) (Fuc(a1-2)Gal(b1-4)Glc): -0.076
glycan array binding signal (z-score) (Fuc(a1-2)Gal(b1-4)Glc6S): 0.03
glycan array binding signal (z-score) (Fuc(a1-2)Gal6S(b1-4)Glc): -0.226
glycan array binding signal (z-score) [2]: 0.003
glycan array binding signal (z-score) [3]: 0.081
glycan array binding signal (z-score) [4]: -0.124
glycan array binding signal (z-score) [5]: 0.023
glycan array binding signal (z-score) [6]: 0.224
glycan array binding signal (z-score) [7]: 0.041
glycan array binding signal (z-score) [8]: -0.281
glycan array binding signal (z-score) [9]: 1.95
glycan array binding signal (z-score) [10]: -0.253
glycan array binding signal (z-score) [11]: -0.035
glycan array binding signal (z-score) [12]: -0.276
glycan array binding signal (z-score) (Gal(a1-6)Glc): 0.108
glycan array binding signal (z-score) (Gal(b1-3)GalNAc): 0.011
glycan array binding signal (z-score) [13]: 0.046
glycan array binding signal (z-score) [14]: -0.082
glycan array binding signal (z-score) [15]: 1.83
glycan array binding signal (z-score) [16]: 1.97
glycan array binding signal (z-score) [17]: 1.03
glycan array binding signal (z-score) [18]: 1.35
glycan array binding signal (z-score) [19]: 0.027
glycan array binding signal (z-score) [20]: -0.04
glycan array binding signal (z-score) [21]: 2.01
glycan array binding signal (z-score) [22]: -0.133
glycan array binding signal (z-score) [23]: 0.45
glycan array binding signal (z-score) [24]: -0.056
